Reference: PubChem BioAssay (NCATS)
Records with an inconclusive call do not appear. Calls of active or inactive are those of the source. Unless noted, calls follow the shape of the dose curve; as a rule, active = well fitted curve in the direction sought with a large enough effect; inconclusive = small, poorly fitted or top-dose-only effect, or another doubt; inactive = no such curve, though single readings can be large; an effect the other way counts as inactive or inconclusive.

Legend:
[1] = Cell Viability - BJ (AID 421; calls by dose curve;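 also: potency is read from the fitted curve at half-maximal effect; cells exposed to compound for 40 hours at 37 °C before readout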); conditions: BJ fibroblast viability, qHTS
Procedure, shortened: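 Normal human BJ foreskin fibroblasts, 1500/well in complete medium, treated 40 hr at 37 °C. Cellular ATP by CellTiter-Glo luminescence; normalized to DMSO and 100 uM tamoxifen, AC50 from Hill fit.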

[2] = Cell Viability - Jurkat (AID 426;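 active = dose-dependent loss of cell ATP signal giving a full or clear fitted curve, ranked by lower potency value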; also: potency is read from the fitted curve at half-maximal effect); conditions: qHTS
Procedure, shortened: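 Cytotoxicity was scored as loss of cellular ATP, measured by luciferase-based luminescence, in Jurkat clone E6-1 cells after 40 h compound treatment; tamoxifen and doxorubicin served as positive controls.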

[3] = Cell Viability - Hek293 (AID 427;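 active = compounds whose dose-response curve shows a full or clear partial loss of cell viability, called from curve shape rather than a numeric limit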;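 also: potency is read from the fitted curve at half-maximal effect; cells exposed to compound for 40 hours at 37 °C before reading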); conditions: qHTS
Procedure, shortened: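 HEK293 cells in complete medium were exposed to compound for 40 hr at 37 °C, then cellular ATP was read by CellTiter-Glo luminescence. Data were normalized to DMSO (basal) and 100 uM tamoxifen (100% inhibition), and AC50 came from Hill fits.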

[4] = Cell Viability - HepG2 (AID 433; calls by dose curve;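 also: potency is read from the fitted curve at half-maximal effect; potency for ATP loss meaning cytotoxicity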); conditions: qHTS
Procedure, shortened: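 Read-out is luciferase-based quantitation of cellular ATP as a measure of viable HepG2 cells after 40 h treatment at 37 °C. Signal decrease is scaled between DMSO-only and 100 uM tamoxifen controls, with AC50 fitted by the Hill equation.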

[5] = Cell Viability - MRC5 (AID 434; calls by dose curve;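 also: potency is read from the fitted curve at half-maximal effect; potency reflects cytotoxicity seen as loss of intracellular ATP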); conditions: MRC5 lung fibroblast viability, qHTS
Procedure, shortened: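 AC50 values come from Hill-equation fits of intracellular ATP loss, measured by CellTiter-Glo luminescence. Normal lung fibroblasts (MRC5) had 40 hr compound treatment at 37 C, normalized between DMSO and 100 uM tamoxifen.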

[6] = Cell Viability - SK-N-SH (AID 435; calls by dose curve;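 also: potency is read from the fitted curve at half-maximal effect; compound exposure lasted 40 h at 37 °C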); conditions: SK-N-SH neuroblastoma cell viability qHTS
Procedure, shortened: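 Luminescent ATP signal served as the viability read-out after 40 hours of compound treatment of human neuroblastoma SK-N-SH cells. Concentration-response data, scaled between DMSO and 100 uM tamoxifen, gave AC50 values by standard Hill modeling.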

[7] = Cell Viability - HUV-EC-C (AID 542); conditions: HUV-EC-C endothelial cell viability, qHTS; series mostly up to 92.2 µM; also: % is scaled to controls: 0 for no effect and ±100 for the full control effect; nearly all actives have a fitted effect of over 35% in size
Procedure, shortened: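 Concentration-dependent ATP loss in HUV-EC-C cells is the measure. Exposure lasts 40 hr at 37 °C; luminescence follows CellTiter-Glo addition, and Hill fits give AC50.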

[8] = Cellular Toxicity (caspase-3) HepG2 (AID 654); conditions: HepG2 caspase-3 activation, luminescence, 0% = DMSO only, 100% = tamoxifen; series mostly up to 92.2 µM;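 also: cells exposed to compound for 16 hours before reading; 0% = DMSO alone and 100% = caspase signal from 100 µM tamoxifen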
Procedure, shortened: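 Concentration-response AC50 values reflect caspase-3/7 induction in HepG2 cells after 16 hours of compound exposure, quantified by luminescence from liberated aminoluciferin and referenced to 100 uM tamoxifen as full stimulation.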

[9] = Cellular Toxicity (caspase-3) SK-N-SH (AID 661); conditions: SK-N-SH caspase-3 activation, qHTS; series mostly up to 91.7 µM
Procedure, shortened: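 Apoptosis readout in SK-N-SH neuroblastoma: Caspase-Glo 3/7 luminescence following 16 hr treatment in complete culture medium. Normalization used DMSO and 10 uM staurosporine controls.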

[10] = Cellular Toxicity (caspase-3) N2a (AID 665); conditions: N2a cells, luminescence, normalized: DMSO 0%, 10 µM staurosporine 100%; series mostly up to 92.2 µM;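 also: compound exposure lasted 16 h at 37 °C before readout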
Procedure, shortened: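 Concentration-response qHTS: compound-induced caspase-3/7 luminescence in N2a cells (16 h, 37 °C), relative to DMSO and 10 uM staurosporine controls; AC50 obtained using the standard Hill equation.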

[11] = Cellular Toxicity (caspase-3) NIH 3T3 (AID 666); conditions: NIH 3T3 caspase-3 activation, apoptosis/toxicity; series mostly up to 92.2 µM;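 also: caspase signal read after 16 h compound exposure; 0% = DMSO basal and 100% = 100 µM tamoxifen stimulation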
Procedure, shortened: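 Activity: caspase-3/7 induction, NIH 3T3 cells, 16 hr treatment at 37°C, luminescent Caspase-Glo detection; AC50 via Hill equation.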

[12] = Cellular Toxicity (caspase-3) Renal Proximal Tubule (AID 667); conditions: renal proximal tubule cells; series mostly up to 91.7 µM;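 also: cells exposed to compound for 16 hours at 37 °C before detection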
Procedure, shortened: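 AC50 derived by standard Hill fit of concentration-response data, normalized between DMSO basal and 10 uM staurosporine as 100% stimulation. Cells: primary rat kidney proximal tubule, 16 h treatment at 37 °C.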

[13] = MultiTox-Fluor Cytotoxicity Assay - LYMP1-003 - Dead Cells (AID 961); conditions: LYMP1-003 lymphoblastoid cells, dead-cell protease fluorescence; series mostly up to 92.2 µM;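 also: 0% = DMSO and 100% = tetraoctylammonium bromide; nearly all actives have a fitted effect of over 70% in size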
Procedure, shortened: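 LYMP1-003 human lymphoblastoid cells (2500/well) exposed to compound 16 h at 37 C in complete medium; dead-cell protease read with bis-AAF-R110 fluorescence (Ex/Em 485/520) after 60 min at room temperature. Normalized to DMSO and 15 uM tetraoctylammonium bromide; AC50 from Hill fit.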

[14] = Cell Viability - LYMP2-007 (AID 979); conditions: LYMP2-007 lymphoblastoid cell viability; series mostly up to 92.2 µM;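 also: cells exposed to compound for 24 h before reading; 0% = DMSO only and the negative end = 92 µM tetraoctylammonium bromide; nearly all actives have a fitted effect of over 60% in size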
Procedure, shortened: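 Measured via luciferase-based ATP quantitation: lymphoblastoid cells, 24 hr compound exposure at 37 C, AC50 from Hill fits.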

[15] = Cell Viability - LYMP1-002 - Assay at 24 hr (AID 993); conditions: LYMP1-002 lymphoblastoid cells viability; series mostly up to 92.2 µM; also: % is scaled to controls: 0 for no effect and ±100 for the full control effect
Procedure, shortened: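 Viability was judged from intracellular ATP using a luciferase read-out, following a 24-hour compound incubation at 37 C of lymphoblastoid cells seeded at 2500 per well. Concentration-response data were fitted to the Hill equation for AC50.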

[16] = qHTS Assay for Identification of Small Molecule Inducers of Hypoxia Response (AID 2120; active = well fitted curve in the direction sought with a large enough effect in the signal ratio, with a control signal flat, not every such curve was filed as active; the % refers to the signal ratio; also: 0% is about no effect); conditions: hypoxia response reporter cells, beta-lactamase ratio readout; series mostly up to 104 µM
Procedure, shortened: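 HRE-bla ME-180, 2500 cells/well, 0.5% dialyzed FBS medium; cpd titration, 17 h 37 degrees C; CCF4 2.5 h RT; Ex 405, Em 460/530 ratio -> %Activity, AC50.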

[17] = target: Peroxisome proliferator-activated receptor alpha (Homo sapiens) (UniProt Q07869); assay: qHTS assay for small molecule agonists of the peroxisome proliferator-activated receptor alpha (PPARalpha) signaling pathway (AID 651778); conditions: PathHunter PPARalpha complementation, chemiluminescence, 6 h; hits give high values; also: % of control where 0% means no effect
Chain of Peroxisome proliferator-activated receptor alpha (Homo sapiens) (Q07869 whole entry, looked up): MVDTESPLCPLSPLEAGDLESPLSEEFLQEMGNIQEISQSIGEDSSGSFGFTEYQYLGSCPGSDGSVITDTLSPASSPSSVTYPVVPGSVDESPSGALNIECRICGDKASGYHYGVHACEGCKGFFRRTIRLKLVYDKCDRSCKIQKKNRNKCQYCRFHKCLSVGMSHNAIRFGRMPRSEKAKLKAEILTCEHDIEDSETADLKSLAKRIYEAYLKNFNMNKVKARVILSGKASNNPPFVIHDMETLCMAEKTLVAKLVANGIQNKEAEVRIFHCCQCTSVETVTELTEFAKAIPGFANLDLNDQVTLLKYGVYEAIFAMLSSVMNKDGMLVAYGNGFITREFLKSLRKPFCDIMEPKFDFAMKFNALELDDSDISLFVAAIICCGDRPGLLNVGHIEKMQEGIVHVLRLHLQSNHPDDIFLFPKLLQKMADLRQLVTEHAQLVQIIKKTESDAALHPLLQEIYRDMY
Procedure, shortened: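 Chemiluminescence from complemented enzyme reported PPARalpha activation in cells after 6 hr of compound treatment at 37 C. The detection reagent was incubated for 60 min at room temperature, and compounds were scored as agonists.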

[18] = qHTS assay for small molecule agonists of the antioxidant response element (ARE) signaling pathway measured by Nrf2-dependant transcriptional activity - cell viability counter screen (AID 720653; active = well fitted curve in the direction sought with a large enough effect in the repeat runs; an effect the other way counts as inactive or inconclusive; also: % is scaled to controls: 0 for no effect and ±100 for the full control effect); conditions: ARE-bla HepG2 viability, CellTiter-Glo ATP luminescence, 16 h; hits give low values
Procedure, shortened: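 Cytotoxicity counter screen: intracellular ATP quantified by CellTiter-Glo luminescence in the same ARE-bla HepG2 plates, after 16 h compound exposure and a 2 h beta-lactamase substrate step.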

[19] = qHTS assay for cell viability of HEK293 cells (AID 743288); conditions: ATP luminescence (CellTiter-Glo), 18 h, hits give low values; also: % is scaled to controls: 0 for no effect and ±100 for the full control effect; nearly all actives have a fitted effect of over 50% in size
Procedure, shortened: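 Viable-cell counts were inferred from luciferase-based ATP content in HEK293 cells seeded at 2,000/well, pre-incubated ≥5 h, then dosed with DMSO-solubilised compounds for 18 h at 37 C.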

[20] = qHTS assay for cell viability of the p53RE-bla HCT-116 cell line (AID 743292); conditions: p53RE-bla HCT-116 viability, ATP luminescence, 16 h; series mostly up to 95 µM; also: % is scaled to controls: 0 for no effect and ±100 for the full control effect; nearly all actives have a fitted effect of over 55% in size
Procedure, shortened: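 Viability of compound-treated p53RE-bla HCT-116 cells is taken from ATP-dependent luciferase luminescence. Treatment lasts 16 h at 37 C after a 5 h settling period; detection follows 30 min at room temperature.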

CCCBr
inactive: Potency [1] > 92 µM | Potency [2] > 92 µM | Potency [3] > 92 µM | Potency [4] > 92 µM | Potency [5] > 92 µM | Potency [6] > 92 µM | Potency [7] | outcome [8] | Potency [9] | outcome [10] | Potency [11] | outcome [12] | Potency [13] | Potency [14] | Potency [15] | Potency [16] | max response [17] -0.188% | max response [18] -3.32% | max response [19] -3.65% | Potency [20]

CCCCCc1cc(O)cc(O)c1
inactive: Potency [1] > 92 µM | Potency [2] > 92 µM | Potency [3] > 92 µM | Potency [4] > 92 µM | Potency [5] > 92 µM | Potency [6] > 92 µM | Potency [7] | outcome [8] | Potency [9] | outcome [10] | Potency [11] | outcome [12] | Potency [13] | Potency [14] | Potency [15] | Potency [16] | max response [17] -5.69% | max response [18] 8.35% | max response [19] -5.2% | Potency [20]

CCCCCC[N+](=O)[O-]
inactive: Potency [1] > 92 µM | Potency [2] > 92 µM | Potency [3] > 92 µM | Potency [4] > 92 µM | Potency [5] > 92 µM | Potency [6] > 92 µM | Potency [7] | outcome [8] | Potency [9] | outcome [10] | Potency [11] | outcome [12] | Potency [13] | Potency [14] | Potency [15] | Potency [16] | max response [17] 6.24% | max response [18] 8% | max response [19] 7.41% | Potency [20]

N#CCc1ccccc1
inactive: Potency [1] > 92 µM | Potency [2] > 92 µM | Potency [3] > 92 µM | Potency [4] > 92 µM | Potency [5] > 92 µM | Potency [6] > 92 µM | Potency [7] | outcome [8] | Potency [9] | outcome [10] | Potency [11] | outcome [12] | Potency [13] | Potency [14] | Potency [15] | Potency [16] | max response [17] 0.0396% | max response [18] -1.59% | max response [19] -1.92% | Potency [20]

CCC(Cl)[N+](=O)[O-] (stereo not given)
inactive: Potency [1] > 92 µM | Potency [2] > 92 µM | Potency [3] > 92 µM | Potency [4] > 92 µM | Potency [5] > 92 µM | Potency [6] > 92 µM | Potency [7] | outcome [8] | Potency [9] | outcome [10] | Potency [11] | outcome [12] | Potency [13] | Potency [14] | Potency [15] | Potency [16] | max response [17] 11.6% | max response [18] -4.85% | max response [19] -3.51% | Potency [20]

CN(C)N=O
inactive: Potency [1] > 92 µM | Potency [2] > 92 µM | Potency [3] > 92 µM | Potency [4] > 92 µM | Potency [5] > 92 µM | Potency [6] > 92 µM | Potency [7] | outcome [8] | Potency [9] | outcome [10] | Potency [11] | outcome [12] | Potency [13] | Potency [14] | Potency [15] | Potency [16] | max response [17] 0.541% | max response [18] -2.49% | max response [19] -0.309% | Potency [20]

OCCBr
inactive: Potency [1] > 92 µM | Potency [2] > 92 µM | Potency [3] > 92 µM | Potency [4] > 92 µM | Potency [5] > 92 µM | Potency [6] > 92 µM | Potency [7] | outcome [8] | Potency [9] | outcome [10] | Potency [11] | outcome [12] | Potency [13] | Potency [14] | Potency [15] | Potency [16] | max response [17] 2.96% | max response [18] 1.65% | max response [19] 5.14% | Potency [20]

ClC(Cl)C(Cl)Cl
inactive: Potency [1] > 92 µM | Potency [2] > 92 µM | Potency [3] > 92 µM | Potency [4] > 92 µM | Potency [5] > 92 µM | Potency [6] > 92 µM | Potency [7] | outcome [8] | Potency [9] | outcome [10] | Potency [11] | outcome [12] | Potency [13] | Potency [14] | Potency [15] | Potency [16] | max response [17] -3.31% | max response [18] -4.41% | max response [19] -11.3% | Potency [20]

C=CC(=O)OC
inactive: Potency [1] > 92 µM | Potency [2] > 92 µM | Potency [3] > 92 µM | Potency [4] > 92 µM | Potency [5] > 92 µM | Potency [6] > 92 µM | Potency [7] | outcome [8] | Potency [9] | outcome [10] | Potency [11] | outcome [12] | Potency [13] | Potency [14] | Potency [15] | Potency [16] | max response [17] -1.74% | max response [18] 8.65% | max response [19] 4.03% | Potency [20]

CC(C)(Cl)[N+](=O)[O-]
inactive: Potency [1] > 92 µM | Potency [2] > 92 µM | Potency [3] > 92 µM | Potency [4] > 92 µM | Potency [5] > 92 µM | Potency [6] > 92 µM | Potency [7] | outcome [8] | Potency [9] | outcome [10] | Potency [11] | outcome [12] | Potency [13] | Potency [14] | Potency [15] | Potency [16] | max response [17] -3.23% | max response [18] -1.78% | max response [19] 8.03% | Potency [20]
